Records with an inconclusive call do not appear. Calls of active or inactive are those of the source. Calls come from the whole dose curve; as a rule, active = well fitted cell-killing curve with a large enough effect; inconclusive = small, poorly fitted or top-dose-only effect, or effect the other way; inactive = flat fitted curve, though single readings scatter.
Key:
Assay in all cases: Primary qHTS to identify gynecologic anti-cancer compounds using libraries of approved drugs and bioactive compounds (AID 1345084); note: nearly all actives have a fitted effect of over 55% in size
Settings in all cases: Gynecologic cancer cell panel viability, ATPlite luminescence, 48 h; series mostly up to 57.5 µM
OV90 = tested on: OV90
Summary of the method: (§1)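 Measured: luminescence after ATPlite addition (15 min, RT). Exposure: 48 h, 37 C, 5% CO2.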

PA-1 = tested on: PA-1
Summary of the method: as §1

SKOV3 = tested on: SKOV3
Summary of the method: as §1

Tov-21-G = tested on: Tov-21-G
Summary of the method: as §1

Tov112D = tested on: Tov112D
Summary of the method: as §1
% is set by controls: 0 for no effect and ±100 for the full control effect.

COc1ccc(NC(=O)c2ccc(-c3ccc(C(N)=O)cc3C)cc2)cc1N1CCN(C)CC1
inactive: Potency (OV90) | Potency (PA-1) | Potency (SKOV3) | Potency (Tov-21-G) | Potency (Tov112D)

CCCNCCOc1ccc(NC(=O)c2c[nH]c3c2C(=O)CCC3)cc1F
inactive: Potency (OV90) | Potency (PA-1) | Potency (SKOV3) | Potency (Tov-21-G) | Potency (Tov112D)

C=C(COC(=O)C(C)C)C1Oc2cc(C(C)=O)ccc2C1OC(=O)C(C)C (stereo not given)
inactive: Potency (OV90) | Potency (PA-1) | Potency (SKOV3) | Potency (Tov-21-G) | Potency (Tov112D)

O=C(/C=C/c1ccc(O)c(O)c1)O[C@@H]1[C@@H](O)[C@H](OC2CCCCC2O)O[C@H](CO)[C@H]1O (stereo not given in full)
inactive: Potency (OV90) | Potency (PA-1) | Potency (SKOV3) | Potency (Tov-21-G) | Potency (Tov112D)

C=CC(C)(O)CC/C=C(\C)C1CC=C(C)C(=O)O1 (stereo not given)
inactive: Potency (OV90) | Potency (PA-1) | Potency (SKOV3) | Potency (Tov-21-G) | Potency (Tov112D)

Cc1ccc2nc(NC(=O)CSc3nc4c(c(=O)n3-c3ccc(F)cc3)SCC4)sc2c1
inactive: Potency (OV90) | Potency (PA-1) | Potency (SKOV3) | Potency (Tov-21-G) | Potency (Tov112D)

C=C(C)[C@@]1(O)C[C@@]2(C)C(=CC1=O)CC[C@@H](O)[C@@H]2C
inactive: Potency (OV90) | Potency (PA-1) | Potency (SKOV3) | Potency (Tov-21-G) | Potency (Tov112D)

COc1cc(C)c(C(=O)O[C@@H]2[C@H](O)[C@@H](CO)O[C@H]2n2ccc(=O)[nH]c2=O)c(OC)c1
inactive: Potency (OV90) | Potency (PA-1) | Potency (SKOV3) | Potency (Tov-21-G) | Potency (Tov112D)

COC(=O)C1=COC(OC2OC(CO)C(O)C(O)C2O)C2C(C)C(OC(=O)/C=C/c3ccc(O)cc3)C(O)C12 (stereo not given)
inactive: Potency (OV90) | Potency (PA-1) | Potency (SKOV3) | Potency (Tov-21-G) | Potency (Tov112D)

C=C1CC[C@@H]2[C@@](C)(CO[C@@H]3O[C@H](CO)[C@@H](O)[C@H](O)[C@H]3O)[C@H](O)CC[C@@]2(C)[C@@H]1CC/C(C)=C/CO[C@@H]1O[C@H](CO)[C@@H](O)[C@H](O)[C@H]1O
inactive: Potency (OV90) | Potency (PA-1) | Potency (SKOV3) | Potency (Tov-21-G) | Potency (Tov112D)

OC[C@@]1(O)CO[C@H](OC[C@H]2O[C@@H](OC(CCCCc3ccc(O)cc3)CCc3ccc(O)cc3)[C@H](O)[C@@H](O)[C@@H]2O)[C@@H]1O (stereo not given in full)
inactive: Potency (OV90) | Potency (PA-1) | Potency (SKOV3) | Potency (Tov-21-G) | Potency (Tov112D)

CC(C)NC(=O)c1ccc(C#Cc2ccncc2)cn1
inactive: Potency (OV90) | Potency (PA-1) | Potency (SKOV3) | Potency (Tov-21-G) | Potency (Tov112D)

O=C(O)c1cc(O[C@@H]2O[C@H](CO)[C@@H](O)[C@H](O)[C@H]2O)ccc1O
inactive: Potency (OV90) | Potency (PA-1) | Potency (SKOV3) | Potency (Tov-21-G) | Potency (Tov112D)

CC(O)C1CCC2C3CCC4CC(OC5OC(C(=O)O)C(O)C(O)C5O)CCC4(C)C3CCC12C (stereo not given)
inactive: Potency (OV90) | Potency (PA-1) | Potency (SKOV3) | Potency (Tov-21-G) | Potency (Tov112D)

COc1cc(O)cc2c1C(=O)OC(C)CCCCCCC2 (stereo not given)
inactive: Potency (OV90) | Potency (PA-1) | Potency (SKOV3) | Potency (Tov-21-G) | Potency (Tov112D)

CC(=O)OC1C(CO)OC(O[C@H]2[C@H](OC(=O)[C@]34CCC(C)(C)C[C@H]3C3=CCC5[C@@]6(C)CC[C@H](O[C@@H]7O[C@H](C(=O)O)[C@@H](O)[C@H](O[C@@H]8OC[C@@H](O)[C@H](O)[C@H]8O)[C@H]7O[C@@H]7O[C@H](CO)[C@H](O)[C@H](O)[C@H]7O)[C@@](C)(C=O)C6CC[C@@]5(C)[C@]3(C)C[C@H]4O)O[C@H](C)[C@H](OC3OC(C)C(OC4OCC(O)C(O)C4O)C(O)C3O)[C@@H]2O)C(O)C1O (stereo not given in full)
inactive: activity change, negative = cytotoxicity (OV90) -0.616% [at 6.55 µM] | activity change, negative = cytotoxicity (PA-1) 13.7% [at 6.55 µM] | activity change, negative = cytotoxicity (SKOV3) 33.2% [at 6.55 µM] | activity change, negative = cytotoxicity (Tov-21-G) 2.01% [at 6.55 µM] | activity change, negative = cytotoxicity (Tov112D) 5.09% [at 6.55 µM]

Cn1cc(Nc2cnccc2C(=O)O)c2cccnc21
inactive: Potency (OV90) | Potency (PA-1) | Potency (SKOV3) | Potency (Tov-21-G) | Potency (Tov112D)

C[C@@H]1O[C@@H](O[C@@H]2[C@@H](O)[C@H](O[C@@H]3[C@@H](O)[C@@H](O)[C@H](O[C@H]4[C@H](OC(=O)[C@]56CCC(C)(C)C[C@H]5C5=CCC7[C@@]8(C)C[C@H](O)[C@H](O[C@@H]9O[C@H](C(=O)O)[C@@H](O)[C@H](O)[C@H]9O)[C@@](C)(CO)C8[C@H](O)C[C@@]7(C)[C@]5(C)C[C@H]6O)O[C@@H](CO)[C@@H]4O)O[C@H]3C)OC[C@H]2O)[C@H](O)[C@H](O)[C@H]1O (stereo not given in full)
inactive: activity change, negative = cytotoxicity (OV90) 0.206% [at 6.55 µM] | activity change, negative = cytotoxicity (PA-1) 24% [at 6.55 µM] | activity change, negative = cytotoxicity (SKOV3) -4.92% [at 6.55 µM] | activity change, negative = cytotoxicity (Tov-21-G) 2.22% [at 6.55 µM] | activity change, negative = cytotoxicity (Tov112D) 5.57% [at 6.55 µM]

CC1(C)OC(=O)C=C[C@@]2(C)C1CC(=O)[C@]1(C)C2CC[C@@]2(C)[C@H](c3ccoc3)OC(=O)[C@H]3O[C@]321 (stereo not given in full)
inactive: Potency (OV90) | Potency (PA-1) | Potency (SKOV3) | Potency (Tov-21-G) | Potency (Tov112D)

CC[C@H]1OC(=O)[C@H](C)C(=O)[C@H](C)[C@@H](OC2O[C@H](C)C[C@H](N(C)C)[C@H]2O)[C@@H](C)C[C@@H](C)C(=O)/C=C/[C@]1(C)O (stereo not given in full)
inactive: Potency (OV90) | Potency (PA-1) | Potency (SKOV3) | Potency (Tov-21-G) | Potency (Tov112D)

Cc1oc(S(=O)(=O)N2CCCCC2)cc1NC(=O)Nc1ccccc1
inactive: Potency (OV90) | Potency (PA-1) | Potency (SKOV3) | Potency (Tov-21-G) | Potency (Tov112D)

CC1CC2OCC3(O)CCC(O)C(C14CC(c1ccoc1)OC4=O)C23CO (stereo not given)
inactive: Potency (OV90) | Potency (PA-1) | Potency (SKOV3) | Potency (Tov-21-G) | Potency (Tov112D)

Source: PubChem BioAssay (NCATS)
